# An excerpt weighted towards active compounds, which were near 12% of everything screened.
# HP1b chromo inh – blocks HP1-beta chromodomain binding to methylated histone tails; P83916; AlphaScreen HP1-beta / biotin-H3K9me3 peptide binding; hit rate 0.56% among 390,000; AID 540317; Potency, µM (titrated, usually from 114 µM), hits mostly inhibitors; note: nearly all actives have a fitted effect of over 70% in size
# Target sequence (P83916 whole entry, looked up): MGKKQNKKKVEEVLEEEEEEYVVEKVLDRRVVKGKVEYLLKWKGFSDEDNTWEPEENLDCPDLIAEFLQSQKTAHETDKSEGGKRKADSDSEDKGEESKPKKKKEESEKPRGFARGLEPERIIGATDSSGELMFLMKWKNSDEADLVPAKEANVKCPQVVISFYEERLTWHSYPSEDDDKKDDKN
#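 Compound inhibition of the preformed complex between 50 nM HP1-beta and 50 nM biotinylated H3K9me3 peptide was read by AlphaScreen. Buffer was PBS pH 7.4 with 0.01% Tween-20. Incubations ran 30 min at room temperature, with 10 ug/mL donor/acceptor beads.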
# G9a block – blocks human histone lysine methyltransferase G9a. G9a H3K9 monomethylation, AlphaScreen, 2 h. hit rate 8.8% among 350,000. AID 504332. Potency, µM (highest dose often 102 µM), actives largely listed as inhibitors; note: nearly all actives have a fitted effect of over 75% in size
#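 Signal arises when biotinylated H3K9 peptide, once monomethylated, bridges streptavidin donor and antibody-captured acceptor beads. Enzyme at 20 nM was preincubated 15 min with test compounds; peptide 500 nM and SAM 20 uM then reacted for 2 h.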
# PI5P4Ka inh – inhibitors of human PI5P4K alpha | P48426 | PI5P4Kalpha enzyme, ADP-Glo luminescence, 60 min; stronger effect = lower value | max response, % | hit rate 1.2% among 330,000; active = max response of -50% or lower; inconclusive = between -30% and -50%; inactive = -30% or higher; note: value at the top dose of about 77 µM
# Target sequence (P48426 whole entry, looked up): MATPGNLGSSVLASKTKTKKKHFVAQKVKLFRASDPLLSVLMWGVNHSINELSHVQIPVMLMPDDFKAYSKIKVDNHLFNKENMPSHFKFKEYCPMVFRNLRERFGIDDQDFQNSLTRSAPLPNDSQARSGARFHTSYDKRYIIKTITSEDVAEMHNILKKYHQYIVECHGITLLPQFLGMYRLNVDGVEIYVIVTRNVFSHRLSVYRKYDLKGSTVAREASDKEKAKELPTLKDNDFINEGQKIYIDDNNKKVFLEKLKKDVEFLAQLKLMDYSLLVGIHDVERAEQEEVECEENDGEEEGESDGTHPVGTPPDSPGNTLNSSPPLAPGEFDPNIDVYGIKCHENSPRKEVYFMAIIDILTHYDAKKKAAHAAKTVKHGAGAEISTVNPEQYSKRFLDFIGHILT
#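 Reactions run in 0.038 M HEPES pH 7.4, 0.28 mM EGTA, 0.1% CHAPS and 5% DMSO, with PI5P4Kalpha, substrate, compound and 5 microM ATP final, one hour at room temperature. Readout is ADP-Glo luminescence.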
# PLK1 PBD block – inhibitors of human PLK1 polo-box domain binding. P53350. Plk1 PBD binding of FITC phosphopeptide, fluorescence polarization. Potency, µM, hits mostly inhibitors. hit rate 2.8% among 360,000. AID 720504; note: series mostly up to about 57 µM; nearly all actives have a fitted effect of over 65% in size
# BAZ2B block – blocks human BAZ2B. Q9UIF8. hit rate 4.4% among 360,000. AlphaScreen BAZ2B-H3K14Ac peptide displacement. Potency, µM (doses to about 114 µM), usual class: inhibitors; note: nearly all actives have a fitted effect of over 60% in size
#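 AlphaScreen displacement of biotin-H3(5-23)K14Ac peptide (50 nM final) from BAZ2B (50 nM final) in PBS pH 7.4, 0.01% Tween-20; complex preformed 30 min RT, then compounds (top 110 uM) 30 min RT, beads 20 min dark.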
# JMJD2A Tudor – JMJD2A Tudor domain (human) inhibition; AlphaScreen JMJD2A-Tudor / H3K4me3 peptide binding; Potency, µM (series often up to 114 µM), most hits filed as inhibitors; hit rate 4.4% among 390,000; O75164; note: nearly all actives have a fitted effect of over 50% in size
# A number is an active result; i = inactive; ? = inconclusive; nt = not tested or not shown; [ ] = another dose, or the depositor's remark. Unless noted, calls come from the whole dose curve; as a rule, active = well fitted curve in the direction sought with a large enough effect; inconclusive = small, poorly fitted or top-dose-only effect, or another doubt; inactive = no such curve, though single readings can be large; an effect the other way counts as inactive or inconclusive.
SMILES,HP1b chromo inh,G9a block,PI5P4Ka inh,PLK1 PBD block,BAZ2B block,JMJD2A Tudor
Nc1ccn([C@@H]2O[C@H](C(=O)N(CCC3=CCCCC3)CC3CC3)[C@@H](O)[C@H]2O)c(=O)n1,nt,nt,i,i,nt,nt
Cc1ccc(S(=O)(=O)N2CCOCC2)cc1NC(=O)CNCc1ccccn1,i,i[12.7 µM],i,i,32µM,i[11.4 µM]
CN(C(=O)c1cccc(NC(=O)Cc2cccc(NC(=O)C3CCCN(C(=O)c4ccccc4)C3)c2)c1)C1CC1 (stereo unspecified),i,nt,i,i,nt,i
Cc1ccc(Nc2nc(CSc3nnc(-c4ccncc4)n3C)cs2)cc1,i,39.8µM,i,i,i,i
O=C(CSc1ncccn1)NC(=O)NC1CCCC1,nt,nt,i,i,nt,nt
COc1ccc(/C=C2\Sc3ccc(C(=O)NCCCN4CCCC4)cc3N(C)C2=O)cc1OC,i,?,i,i,?,i
O=C(CCN1CCN(S(=O)(=O)c2ccc(F)cc2)CC1)Nc1ccccc1F,i,nt,i,i,i,i
CCOC(=O)c1c(C)oc2c(CC(=O)c3ccccc3)c(Cl)c(O)c(O)c12,i,i,i,i,i,?
CCC(CC)c1nnc(NC(=O)c2ccco2)s1,i,44.7µM,i,21.2µM,i,i
COC(=O)c1[nH]c(C)c(/C(O)=C2\C(=O)C(=O)N(CCN(C)C)C2c2cc(OC)ccc2OC)c1C (stereo unspecified),i,50µM,i,i,i,?
O=C(Nc1nc2ccccc2n1CCN1CCOCC1)c1ccc(Cl)cc1,i,nt,i,i,i,i
Cc1cc(/C=C(\C#N)C(=O)NCc2cccs2)c(C)n1-c1ccccc1F,i,i,i,27µM,i,i[11.4 µM]
O=C(Nc1nnc(SCCC2OCCO2)s1)C1CC(=O)N(c2ccccc2)C1 (stereo unspecified),i,22µM,?,?,i,i
CC(=O)Nc1cccc(C(=O)N/N=C/c2cccnc2)c1,i,i,i,24µM,i,45µM
COC(=O)CNc1ccc2c(c1)OCO2,i,8.91µM,i,i,i,?
Cc1nc(Cl)cc(N/N=C/c2ccc(O)cc2O)n1,i,?,i,i,35µM,?
Cc1ccc(C)c(-n2[nH]c3c4c(ccc3c2=O)C(=O)c2ccccc2C4=O)c1,50.1µM,i,i,i,44.7µM,?
Cc1noc(C)c1CC(=O)Nc1ccc2c(c1)OCO2,i,i[12.7 µM],i,i,i,i
CCOC(=O)CC(C)(C)/C(C)=N/Nc1ccc([N+](=O)[O-])cc1[N+](=O)[O-],14µM,8.9µM,i,i,7.1µM,?
COc1ccccc1Nc1nnc(SCC(=O)Nc2nc(-c3ccc(F)cc3)cs2)s1,i,nt,i,i,i,i
N#CC1=C(S)N(c2ccccc2)C(c2ccc(-c3ccccc3Cl)o2)NC1=O (stereo unspecified),?,?,i,19µM,?,?
CC1(C(=O)Nc2nccs2)CCN1C(=O)CC(c1ccccc1)c1ccccc1 (stereo unspecified),nt,nt,i,i,nt,nt
Cc1cc(C)n2[nH]c(=O)c(N=Nc3cccc(Cl)c3)c2n1,i,i,i,i,?,i
COc1cc(C2NC(=S)NC(O)(C(F)(F)F)C2C(=O)c2cccs2)cc(OC)c1O (stereo unspecified),i,79µM,i,i,i,i
CC(=O)OCCCNc1cc(Sc2nc3ccccc3s2)c2nonc2c1[N+](=O)[O-],i,?,i,2.1µM,i,i
SMILES,HP1b chromo inh,G9a block,PI5P4Ka inh,PLK1 PBD block,BAZ2B block,JMJD2A Tudor
Cc1nc(Cc2nnc(SCC(=O)N3CCN(c4ccccc4)CC3)o2)cs1,i,45µM,i,i,i,i
O=C(C[C@H]1C(=O)N(CCc2ccccc2)C[C@@H]1Cc1ccccc1)Nc1ccccc1,i,nt,i,i,i,i
COc1ccc(CC2C(=O)OC(C)(C)OC2=O)cc1,i,40µM,i,i,i,35µM
CCOC(=O)c1cc(-c2ccccc2)n(-c2cccc(C(=O)N(C)c3ccc(C)cc3)c2)c1C,i,15.8µM,nt,nt,?,?
c1ccc(CNc2ccccn2)cc1,i,i,i,i,i,i
CC(C)(C)c1cc(C(=S)N2CCCC2)cc(C(C)(C)C)c1O,i,nt,i,30µM,?,?
CCOC(=O)c1c(C)n(-c2ccc(C)cc2)c2ccc(OCC(O)CNCCCO)cc12 (stereo unspecified),i,8.91µM,i,i,?,?
O=C(CCl)NC1(C(=O)O)CCCC1,nt,nt,i,i,nt,nt
CN(C)c1ccc(NC(=O)CN2CCc3ccccc3C2)cc1,?,12.6µM,i,i,39.8µM,50.1µM
Cc1c(-c2nc(-c3ccc4c(c3)OCO4)no2)nnn1-c1ccc(C(C)C)cc1,i,i,nt,nt,i,i
COc1ccc(OC)c(-c2nn(-c3ccccc3)cc2C(=O)NCC(c2ccco2)N2CCCC2)c1 (stereo unspecified),i,i[12.7 µM],i,i,i,?
FC(F)(F)c1cc(-c2ccco2)nc(NCc2ccccc2)n1,i,?,nt,i,i,i
O=C(CNC(=O)c1[nH]cnc1C(=O)NC(c1ccccc1)c1ccccc1)OCc1ccccc1,i,nt,i,24µM,i,?
CCC(CC)c1nnc(NC(=O)c2ccc3c(c2)OCO3)s1,?,22.4µM,i,26.7µM,i,i
C=C1CCN(C(CC(C)C)C(=O)O)S(=O)(=O)c2ccccc21 (stereo unspecified),i,nt,nt,nt,nt,i
Cc1cc(C)nc(NCC(O)COc2ccccc2C)n1 (stereo unspecified),i,45µM,nt,i,i,i
C=CCOc1cccc(C2/C(=C(/O)c3ccccc3)C(=O)C(=O)N2CCN2CCOCC2)c1 (stereo unspecified),i,?,nt,i,?,79µM
O=C(NC1(C(=O)NC2CCCCC2)CCCCC1)c1ccccn1,i,?,i,i,?,i
COC(=O)N1C(=O)[C@](c2ccc(Cl)cc2)(C(C)C)N1C(=O)OC,i,nt,i,24µM,i,i
CN(C)c1ccc(CNC(=O)CCCN2C(=O)c3cccnc3Oc3ccc(Cl)cc32)cc1,i,11.2µM,nt,nt,?,?
Cc1nc2ccc(N=NC3=C(O)CC(C)(C)CC3=O)cc2s1,i,?,i,i,?,?
Cc1ccc(OCc2cc(=O)n3cc(C)sc3n2)c(NC(=O)c2ccco2)c1,i,i,nt,nt,i,?
COCCSc1nnc(NC(=O)c2ccc([N+](=O)[O-])cc2)s1,i,i,i,i,i,i
Cc1nn(CC(=O)N2CCN(c3ccccc3)CC2)c(C)c1[N+](=O)[O-],i,?,i,i,i,i
